# Screening data: PubChem BioAssay, National Center for Advancing Translational Sciences (NCATS)
# HT1080 IDH1KD tx = kills HT-1080 cells with IDH1 knockdown; AID 686971; Potency, µM (top dose mostly 46.1 µM), inactives show top-dose activity, negative = toxicity, usual class: cytotoxic; actives 2% (n = 360,000); HT-1080 IDH1 knockdown viability, ATP luminescence, 48 h;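 further: 0% = DMSO wells and -100% = cell-free medium wells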
#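 Luminescent ATP read-out (CellTiter-Glo, 10 min at room temperature) after 48 h compound exposure at 37 °C gave viability of IDH1-knockdown HT-1080 cells. Activity was normalised to DMSO and cell-free wells, then fitted as concentration-response curves.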
# SW480 rereplic = inducers of DNA re-replication in SW480 colon cancer cells | SW480 DNA re-replication, Hoechst DNA content imaging, 48 h | Potency, µM (doses to about 46.1 µM), for inactives: top-dose re-replication activation, most hits filed as activators | actives 1.8% (n = 340,000); further: % of control where 0% means no effect; nearly all actives have a fitted effect of over 55% in size
#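 Quantitative HTS format with DMSO vehicle controls; 48 hr drug incubation at 37 C, then 40 min Hoechst staining and scanning imager measurement at 405 nm excitation.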
# MCF10A rerep = DNA re-replication induction in MCF 10a cells | MCF 10A DNA re-replication, Hoechst nuclear intensity, 48 h | Potency, µM (series often up to 46.1 µM), for the others: at the top dose activity, positive = re-replication, usual class: activators | actives 2.9% (n = 350,000) | AID 624296; further: % of control where 0% means no effect; nearly all actives have a fitted effect of over 50% in size
# KB-3-1 tox = kills parental KB-3-1 adenocarcinoma cells; KB-3-1 viability, CellTiter-Glo ATP luminescence, 72 h; Potency, µM (highest dose often 46.1 µM), most hits filed as cytotoxic; actives 1.4% (n = 400,000); AID 1347075; further: on the % scale 0 is the no-effect control and ±100 the full control effect; nearly all actives have a fitted effect of over 60% in size
#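 KB-3-1 cells, DMEM (no phenol red) + 10% FBS; compound by pin transfer, 72 h, 37 °C. Readout: CellTiter-Glo luminescence after 10 min. Data normalized, curve-fitted.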
# KB-V1 cytotox = kills drug-selected multidrug resistant KB-V1 cells; KB-V1 MDR cells viability, CellTiter-Glo, 72 h; Potency, µM (highest dose often 46.1 µM), hits mostly cytotoxic; actives 3.4% (n = 400,000); AID 1347076; further: on the % scale 0 is the no-effect control and ±100 the full control effect; nearly all actives have a fitted effect of over 60% in size
#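 Following 72 h at 37 degrees C with compound, KB-V1 cell viability was read by CellTiter-Glo luminescence, medium being phenol-red-free DMEM plus 10% FBS; concentration-response parameters came from normalized, curve-fitted qHTS data.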
# HT1080NT lethal = kills 2HG-producing HT-1080-NT fibrosarcoma cells | HT-1080-NT fibrosarcoma viability, CellTiter-Glo ATP luminescence, 48 h | actives 1.6% (n = 360,000) | Potency, µM (top dose mostly 46.1 µM), for inactives: top-dose activity, negative = less viability, hits mostly cytotoxic;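 further: NT is the 2HG producing partner of a matched IDH1 knockdown line; 0% = DMSO-treated cells and -100% = media-only wells without cells; nearly all actives have a fitted effect of over 55% in size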
#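 Compounds were tested in concentration-response format on HT-1080-NT cells for 48 hours at 37 degrees C. Cell viability came from CellTiter-Glo luminescence; curves were classified by r2, response magnitude and activity.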
# Starred values were filed as active, the others as inactive; i = inactive; ? = inconclusive; . = no result given; [ ] = dose if it differs, or a comment. Rows were chosen to be rich in hits. Some 8% of all compounds tested hit in one or more screens of this group. The call rests on the fitted dose curve; in most records, active means well fitted curve in the direction sought with a large enough effect; inconclusive means small, poorly fitted or top-dose-only effect, or another doubt; inactive means no such curve, though single readings can be large; an effect the other way counts as inactive or inconclusive. Potency means the concentration at half of the fitted maximal effect.
SMILES,HT1080 IDH1KD tx,SW480 rereplic,MCF10A rerep,KB-3-1 tox,KB-V1 cytotox,HT1080NT lethal
C=CCNC(=O)C(=O)Nc1ccc2c(c1)N(S(=O)(=O)c1cccs1)CCC2,?,?,?,?,23µM*,-16%
Cc1nc2ncccn2c1-c1csc(Nc2ccc(N(C)C)cc2)n1,?,?,?,0.012µM*,?,?
O=C(Cc1c(F)cccc1Cl)Nc1ccon1,-4%,1%,-1%,i,i,4%
COC(=O)C1=C(C)NC(C)=C(C(=O)OC)C1c1ccc(-c2cc(Cl)ccc2Cl)o1,?,-5%,?,i,i,6%
COCc1cc(C)nc(OCC(=O)N/N=C/c2ccccc2O)c1C#N,18µM*,5%,8%,i,i,?
C=CCc1c(C)nc(C)nc1N/N=C/c1ccccc1O,-23%,12µM*,19%,i,7.3µM*,6%
Cc1ccc(Nc2nc(-c3sc(C)nc3C)cs2)cc1,1.8µM*,2.1µM*,?,2.3µM*,1.8µM*,1.5µM*
Cc1cnc(Nc2nc3ccccc3o2)nc1C(=O)Nc1cccc(C(F)(F)F)c1,-4%,?,?,16µM*,15µM*,-14%
Cc1nc(NC(=O)/C=C/c2ccccc2)n[nH]1,18µM*,?,?,?,?,9.2µM*
CC(CC(=O)Nc1ccc(F)c([N+](=O)[O-])c1)c1ccccc1 (configuration not stated),-7%,-3%,3%,i,?,7%
CC(C)C[C@H]1CNC(=S)N1CC1CCN(CCCCc2ccccc2)CC1,-4%,-4%,16%,i,?,0%
C=CCN1N=C(/C=C/c2ccccc2)CCC1=O,19%,-2%,-5%,i,i,14%
O=C(CSc1nnc(-c2ccncc2)n1Cc1ccccc1)NC1CCCCC1,9%,0%,6%,i,i,2%
O=C1C=CC(=O)N1Cc1ccncc1,13%,-4%,-3%,i,i,6%
Cc1ccc(N2CCN(c3ccc(NCc4nc5ccccc5n4C)cc3)CC2)cc1,-5%,18%,?,i,4.6µM*,0%
COc1ccc(NC(=O)CN(C)S(=O)(=O)c2ccc(Cl)cc2)cn1,15%,-1%,-1%,i,i,12%
COc1cccc(C(O)c2nc(-c3cccc(NC(C)=O)c3)cs2)c1 (configuration not stated),-11%,.,.,i,i,4%
CCOC(=O)Cc1ccc(NC(=O)c2ccc([N+](=O)[O-])cc2)cc1,-13%,-72%,?,i,?,-3%
CCN(CC)c1ccc(Nc2cc3n(c(=O)n2)CCc2cc(OC)c(OC)cc2-3)cc1,?,?,?,i,i,26µM*
COC1=C(c2ccccc2)C(=O)c2ccccc2C1=O,26µM*,?,?,i,?,-13%
COc1cc(Nc2ccn3nc(-c4ccccc4Cl)cc3n2)cc(OC)c1OC,-21%,.,.,?,i,23µM*
OC[C@@H]1[C@@H](c2ccc(F)cc2)C(c2ccccc2)=NN1c1ccccc1,-28%,18µM*,?,i,?,-19%
CCOc1ccc(Br)cc1S(=O)(=O)Nc1ccc(NC(=O)c2ccccc2C)cc1,-3%,0%,-3%,i,i,-5%
COc1ccc(OC)c(CNc2nc3ccccc3n2CCN2CCCCC2)c1,?,24%,7%,?,4.1µM*,?
COc1cc2nc(CN3CCOCC3)n(CC(=O)NCC(F)(F)F)c(=O)c2cc1OC,7%,11%,-5%,i,i,8%
SMILES,HT1080 IDH1KD tx,SW480 rereplic,MCF10A rerep,KB-3-1 tox,KB-V1 cytotox,HT1080NT lethal
COc1cc(/C=N/NC(=O)c2ccncc2)ccc1OC(=O)c1ccco1,13%,-24%,-18%,i,?,-4%
Cc1cccn2c(=O)c(/C=C(\C#N)C(=O)NCc3ccco3)c(N3CCCC(C)C3)nc12 (configuration not stated),14%,41%,0%,i,?,22%
Cc1cccc(NCc2nc3ccccc3n2C)c1,4%,-10%,-8%,i,?,-1%
CCc1ccc(C(=O)C[n+]2cccc3cc(OC)ccc32)cc1,-16%,0%,-2%,13µM*,i,-17%
CC(=O)N/N=C/c1cc([N+](=O)[O-])ccc1OCCOc1ccccc1,-3%,21µM*,4%,i,i,-10%
COC(=O)c1sccc1NC(=O)c1c(F)c(F)c(F)c(F)c1F,?,-31%,?,i,i,18µM*
CC(/C=C/c1ccccc1F)=N\NC(=O)c1ccc(Cl)cc1,7.3µM*,18%,?,i,i,4.6µM*
Cc1cc(OCC(=O)Nc2ccncc2)cc(C)c1Cl,-28%,-9%,1%,?,?,-11%
COC(=O)c1ccccc1NC(=O)Cn1cnc2c(cnn2-c2ccccc2)c1=O,4%,-5%,-7%,i,6.5µM*,18%
CCOC(=O)c1c[nH]c(=O)c(Br)c1O,11%,-5%,-83%,i,i,6%
COc1cc2c(=O)n(Cc3ccccc3)c(=O)n(CC(=O)NCC3CCCO3)c2cc1OC (configuration not stated),12%,-3%,-2%,i,21µM*,5%
Cc1c(CCC(=O)NCCc2ccccc2)c(=O)oc2cc(O)ccc12,.,.,.,i,i,.
CCCCCCn1ccc(=N)cc1,-15%,-5%,2%,8.2µM*,i,-13%
Nc1cc(S(=O)(=O)Nc2ccccc2Cl)ccc1N1CCOCC1,1%,-2%,0%,?,i,-7%
O=C1CC(c2ccccc2)CC(O)=C1C=NCc1ccccc1Cl (configuration not stated),?,-1%,?,?,?,5.6µM*
CC1CC(C)(C)NC(=S)N1CCCC(=O)Nc1ccc2c(c1)OCCO2 (configuration not stated),12%,-12%,-1%,i,i,8%
